HCV inh = blocks hepatitis C virus; Potency, µM (doses to about 41.8 µM), usual class: inhibitors; actives 3.4% (n = 340,000); Huh7.5.1 HCVcc-Cre infection, luciferase reporter, 44 h
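Reporter virus HCVcc-Cre (~0.5 moi) infects cells exposed to compound; seeding density 1,000 cells/well with 4 h settling beforehand. Luminescence, 15 sec read, taken 44 h post-infection following a 15 min RT substrate incubation.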
Pf growth 96h = P. falciparum growth inhibition at 96 hours. P. falciparum luciferase reporter growth, 96 h. Potency, µM (titrated, usually from 28.7 µM), hits mostly inhibitors. actives 6.9% (n = 320,000). AID 504834
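Cell-based qHTS: luciferase-tagged P. falciparum in erythrocytes (2% hematocrit, 0.05% parasitemia final) incubated with compounds for 96 hours, 37 C, 5% CO2; luciferase detection reagent then added and luminescence measured.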
NS1 function inh = inhibitors of influenza NS1 protein function. Potency, µM (highest dose often 46.1 µM). actives 0.4% (n = 270,000). AID 2326; calls by dose curve; note: actives are rising curves; nearly all actives have a fitted effect of over 50% in size
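In this qHTS, NS1 from influenza A is expressed in budding yeast, where it slows growth. Cells are switched from glucose to 2% galactose medium (pH 6.0, -URA), treated with compound, and growth recovery is read at OD600.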
VACV Venus inh = vaccinia inhibition (Venus reporter); Vaccinia virus Venus reporter expression, fluorescence; Potency, µM (highest dose often 36.5 µM), usual class: inhibitors; actives 0.46% (n = 330,000); AID 720580; calls by dose curve; tested in A549 cells; note: nearly all actives have a fitted effect of over 30% in size
Pf growth 48h = P. falciparum growth inhibition at 48 hours (one generation). P. falciparum luciferase growth in erythrocytes, 48 h. Potency, µM (top dose mostly 28.7 µM), most hits filed as inhibitors. actives 5.9% (n = 310,000). AID 504832
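Here the parasites carry a stable luciferase gene and grow inside erythrocytes in Albumax-based RPMI medium with compound for one erythrocytic cycle. Activity is scored as loss of luminescent signal.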
Vaccinia mCherry = inhibitors of vaccinia virus infection (mCherry reporter signal); Vaccinia virus mCherry reporter infection, fluorescence; Potency, µM (series often up to 36.5 µM), usual class: inhibitors; actives 0.63% (n = 310,000); AID 720579; calls by dose curve; tested in A549 cells; note: nearly all actives have a fitted effect of over 35% in size
Numbers stand for hits; n = inactive; u = inconclusive; x = no result given; [ ] = remark or other dose. Only some compounds are listed: those with a hit (about 11% of all), similar ones and a draw of the others. Unless noted, calls come from the whole dose curve; as a rule, active = well fitted inhibition curve with a large enough effect; inconclusive = small, poorly fitted or top-dose-only effect, or another doubt; inactive = no such curve, though single readings can be large or run the other way.

SMILES	HCV inh	Pf growth 96h	NS1 function inh	VACV Venus inh	Pf growth 48h	Vaccinia mCherry
C=C(Br)Cn1cnc2ccccc21	n	n	x	n	u	n
COc1ccccc1OCCSc1ncnc2nc[nH]c12	n	12µM	n	n	n	x
COc1ccc(NC(=O)c2cc3n(n2)C(C(F)(F)F)CC(c2ccc4c(c2)OCO4)N3)cc1OC (configuration not stated)	x	3.3µM	n	n	n	n
Cc1ccc2nc(/C(C#N)=C\c3ccc(Oc4ccc([N+](=O)[O-])cn4)cc3)[nH]c2c1	u	u	n	n	9.3µM	n
COc1cc(NC(=O)COc2cccc(C)c2C)ccc1NC(=O)c1ccco1	u	u	n	n	n	n
CNc1nc(N/N=C/c2ccc([N+](=O)[O-])cc2)nc(Nc2ccccc2)n1	u	u	n	u	3.29µM	u
CCCCCn1c(=O)[nH]c2cc(C(=O)NCCN3CCC(C)CC3)ccc2c1=O	u	n	n	n	n	n
O=C(/C=C/c1ccccc1)NC(NC(=S)Nc1ccc(Cl)cc1)C(Cl)(Cl)Cl (configuration not stated)	u	n	n	x	6.57µM	x
COc1ccc(NC(=O)CSc2ccc3ccccc3c2)cc1S(=O)(=O)N1CCCCC1	5µM	n	u	u	n	n
Cc1cc(N2CCOCC2)n2nc(C)c(-c3ccc(Cl)cc3)c2n1	n	n	n	x	n	x
Cc1ccc(NC(=O)C2OCCc3ccccc32)cc1C (configuration not stated)	n	n	n	n	n	n
COc1ccc2cc(CN(Cc3ccco3)Cc3nnnn3C3CCCCC3)c(=O)[nH]c2c1	u	n	n	n	u	n
COc1ccc(C(=O)NNC(=O)C(NC(=O)c2cc(OC)cc(OC)c2)C(C)C)cc1 (configuration not stated)	n	n	x	x	n	x
COc1ccccc1OCC(=O)N/N=C/c1c(O)ccc2ccccc12	x	u	n	x	2.62µM	x
Cc1cc(NC(=O)CN2CCN(c3ccc(O)cc3)CC2)no1	n	9.3µM	n	x	u	x
CCOc1ccc(NC(=NCc2ccc3c(c2)OCO3)SC2CC(=O)N(c3ccc(OCC)cc3)C2=O)cc1 (configuration not stated)	u	3.7µM	n	x	u	x
O=C(O)CCCN=Cc1c(O)c2ccccc2oc1=O	n	10.4µM	x	n	n	n
CC1CCCCN1CCCNC(=O)c1ccc2c(=O)n(CCc3ccccc3)c(=O)[nH]c2c1 (configuration not stated)	3.98µM	n	n	x	x	x
CC(CN1CCOCC1)OC(=O)c1ccccc1Br (configuration not stated)	n	x	n	n	n	x
Cc1sc2nc(-c3cccnc3)nc(Cl)c2c1-c1ccccc1	u	u	n	n	8.3µM	n
CN(CCc1ccccn1)C(=O)CCC1CCCN(C(=O)c2cccc(N(C)C)c2)C1 (configuration not stated)	n	n	n	n	n	n
CCOC(=O)CSC1=C(C#N)C(c2ccc(F)cc2)C(C(C)=O)=C(C)N1 (configuration not stated)	n	u	n	n	n	n
Cc1ccc(CN(C(=O)COc2cccc(C)c2C)C2CCS(=O)(=O)C2)o1 (configuration not stated)	n	n	n	n	n	n
CCC1CCC(C(=O)NC(C(=O)Nc2ccc3c(c2)OCCO3)C(C)C)CC1 (configuration not stated)	n	9.3µM	n	n	x	n
Cc1cc(Nc2c(C)n(C)n(-c3ccccc3)c2=O)n2c(nc3ccccc32)c1C#N	u	x	n	x	n	x
SMILES	HCV inh	Pf growth 96h	NS1 function inh	VACV Venus inh	Pf growth 48h	Vaccinia mCherry
COc1cc(C(=O)Nc2nc3ccc(S(C)(=O)=O)cc3s2)cc(OC)c1C	3.5µM	7.4µM	n	n	u	n
Cc1ccc(N(CC(=O)NCc2ccc3c(c2)OCO3)C(=O)CCC(=O)Nc2ccccn2)cc1	u	n	n	n	u	n
CCOC(=O)c1ccc(NC(=O)c2cccc(S(=O)(=O)N3c4ccccc4CC3C)c2)s1 (configuration not stated)	u	u	n	u	12µM	u
Clc1ccc(-c2nc(N3CCCCC3)nc3ccccc23)cc1	n	n	n	n	u	n
Cc1[nH]c2ccccc2c1NC(=O)CN1CCN(c2cccc(C(F)(F)F)c2)CC1	n	u	n	u	u	u
CN1CCN(Cc2cc(Cl)c3cccnc3c2OC(=O)c2cccs2)CC1	u	u	n	u	u	11µM
C=CCNC(=O)c1ccc(CN2CCC(Cc3ccccc3)CC2)cc1	n	n	n	x	10µM	x
O=C(/C=C/c1ccccc1)NC(NC(=S)Nc1cc(Cl)ccc1Cl)C(Cl)(Cl)Cl (configuration not stated)	u	10.4µM	n	u	u	10µM
COc1ccc(NC(=O)COc2cccc3c2OC(C)(C)C3)c(OC)c1	u	10µM	x	n	u	n
Cn1c(CCNC(=O)c2ccco2)nc2cc(NS(=O)(=O)c3ccc(Cl)cc3)ccc21	n	9.3µM	n	x	u	x
O=C(CCCCCn1c(SCc2ccncc2)nc2ccccc2c1=O)NCc1ccco1	10µM	n	n	x	8.3µM	x
O=C(Nc1ccccc1-c1ccccc1)c1ccco1	u	1.31µM	n	n	n	n
CC(NC(=O)CSc1nnc2n1CCCCC2)c1ccccc1Cl (configuration not stated)	n	u	x	x	n	x
COCCNC(=O)c1cn(C)c2ccc(S(=O)(=O)N3CCCC3)cc2c1=O	u	n	n	x	n	x
COc1ccc(N(CC(=O)Nc2nc3ccc(C)cc3s2)S(=O)(=O)c2c(C)nn(C)c2C)cc1	u	n	n	u	x	n
Cc1cc(OCCn2cc(/C(N)=N/O)c3ccccc32)ccc1Cl	7.1µM	u	u	u	u	u
Cc1ccc(NC(=O)c2cc3c(s2)CCCC3)cc1S(=O)(=O)Nc1ccccc1Cl	u	n	n	u	n	u
CCCCC(=O)Nc1cccc(NC(=O)c2ccc3c(c2)OCO3)c1	2.82µM	n	n	x	n	x
Cc1ccc(C)c(NC(=O)CCN2CCOCC2)c1	n	u	n	n	n	n
CCCCOc1ccc(C(O)C(CN2CCCCC2)c2ccccc2)cc1 (configuration not stated)	u	n	x	n	u	n
COc1ccc(/C=N/NC(=O)c2cc(-c3ccccc3OC)nc3ccccc23)cc1COC(C)=O	n	1.9µM	n	n	12µM	n
Cc1ccc(Cl)cc1N1CCN(C(=O)C2CCC(=O)N(C3CCCCCC3)C2)CC1 (configuration not stated)	u	u	n	x	12µM	x
O=C(Nc1cccc(-c2csc(Nc3ccccc3)n2)c1)c1ccccc1	u	n	n	u	n	5.01µM
CC(C)OC(=O)c1ccc(N2C(=O)C3CC=CCC3C2=O)cc1 (configuration not stated)	n	x	n[9.22 µM]	x	n	x
CCOC(=O)c1sc(=S)n(-c2cccc(C(F)(F)F)c2)c1SC	n	u	n	x	u	x
SMILES	HCV inh	Pf growth 96h	NS1 function inh	VACV Venus inh	Pf growth 48h	Vaccinia mCherry
COc1ccc(S(=O)(=O)N2CCN(c3ccccc3OC)CC2)cc1OC	n	u	n	n	n	n
Cc1ccc(Cn2cc(S(=O)(=O)c3ccc(Cl)cc3)c(=O)c3cc4c(cc32)OCO4)cc1	x	x	x	n	x	n
CN(Cc1cccc(F)c1)C(=O)CSc1nnnn1C1CC1	n	n	x	n	n	n
O=C(NCCn1cccn1)C1CCC(=O)N(CCc2ccccc2)C1 (configuration not stated)	n	13µM	n	n	n	n
O=c1c2nncn2c2cccnc2n1CCNc1ncc(C(F)(F)F)cc1Cl	n	n	n	n	u	n
Cc1cc(N)n2nc(C)c(-c3ccccc3)c2n1	u	n	n	x	u	x
CC(=O)c1cn(CCCOc2ccccc2)c2ccccc12	7.1µM	n	n	n	u	n
Cc1ccc(C2=NNC(c3ccc(Cl)cc3)=Nc3ccccc32)o1	u	10µM	u	n	10µM	n
O=c1c2cc(N3CCOCC3)ccc2[nH]c(=S)n1CCc1ccccc1	n	u	x	n	u	n
